Hit rate of the full screen: of about 39,000 compounds, about 3,300 (8.5%) were called active. Only a selection was taken, and actives are over-represented in it overall.

The test relates to HepG2. Put plainly: cytotoxicity call (relative viability < 0.9). As to conditions: 10 µM.
In the case of `Cc1ccc(S(=O)(=O)N[C@@H](Cc2ccccc2)C(=O)NCCn2cc(-c3cccc(/C=C/C(=O)NO)c3)nn2)cc1`, the cytotoxicity call is “inactive”.
Next, `Cc1noc(C)c1S(=O)(=O)N(C)C[C@H]1OCCCC[C@@H](C)Oc2ccc(NC(=O)Nc3ccc(C(F)(F)F)cc3)cc2C(=O)N([C@@H](C)CO)C[C@H]1C`: “inactive”.
Next, `Cc1noc(C)c1NC(=O)N(C)C[C@@H]1OCCCC[C@@H](C)Oc2ccc(NC(=O)Nc3ccc(C(F)(F)F)cc3)cc2C(=O)N([C@H](C)CO)C[C@@H]1C`: “inactive”; `C[C@H](CO)N1C[C@H](C)[C@H](CN(C)C(=O)c2ccccc2)OCCCC[C@H](C)Oc2ccc(NC(=O)Cc3ccccc3)cc2C1=O`: “inactive”.
Then `C[C@@H]1CN([C@@H](C)CO)C(=O)c2cc(NC(=O)Nc3ccc(C(F)(F)F)cc3)ccc2O[C@H]1CN(C)S(=O)(=O)c1ccc(F)cc1`, with “inactive”; and `CC(C)NC(=O)Nc1ccc2c(c1)C(=O)N(C)[C@@H]1CC[C@@H](CC(=O)NCc3ccc(F)cc3)O[C@@H]1CO2`, with “inactive”; and `Cc1ccc(S(=O)(=O)N(C)C[C@@H]2Oc3ccc(NC(=O)CCN4CCOCC4)cc3C(=O)N([C@H](C)CO)C[C@@H]2C)cc1`, with “inactive”.
`C[C@H](O)C#Cc1cnc2c(c1)C(=O)N([C@H](C)CO)C[C@@H](C)[C@H](CN(C)Cc1cncnc1)O2`: the cytotoxicity call was “inactive”.
Then `COc1ccc(NC(=O)Nc2ccc3c(c2)C(=O)N([C@H](C)CO)C[C@H](C)[C@@H](CN(C)Cc2ccc(C(F)(F)F)cc2)OCCCC[C@@H](C)O3)cc1`, with “inactive”; and `COc1ccc(S(=O)(=O)Nc2cccc3c2O[C@H](CN(C)Cc2ccc(-c4ccccc4)cc2)[C@@H](C)CN([C@H](C)CO)C3=O)cc1`, with “active”.
With `COCC(=O)N(C)C[C@@H]1Oc2cc(C#Cc3cccnc3)ccc2S(=O)(=O)N([C@H](C)CO)C[C@@H]1C`, the cytotoxicity call is “inactive”.
Next, `COc1cccc(-c2ccc3c(c2)O[C@H](CN(C)Cc2cncnc2)[C@@H](C)CN([C@@H](C)CO)S3(=O)=O)c1`: “inactive”; `C[C@@H]1CCCCO[C@H](CN(C)C(=O)Cc2ccccc2)[C@H](C)CN([C@H](C)CO)C(=O)c2cc(NC(=O)CCC(F)(F)F)ccc2O1`: “inactive”.
Turning to `COc1ccc(CN(C)C[C@@H]2OCCCC[C@H](C)Oc3ccc(NC(=O)Nc4ccc(F)cc4)cc3C(=O)N([C@@H](C)CO)C[C@@H]2C)cc1`, the cytotoxicity call is “active”.
Then `COc1ccc(S(=O)(=O)Nc2ccc3c(c2)C(=O)N([C@@H](C)CO)C[C@@H](C)[C@H](CN(C)S(=O)(=O)c2ccc(OC)cc2)O3)cc1`, with “inactive”; and `Cc1ccc(S(=O)(=O)Nc2ccc3c(c2)C(=O)N([C@@H](C)CO)C[C@H](C)[C@@H](CN(C)Cc2ccc4c(c2)OCO4)OCCCC[C@@H](C)O3)cc1`, with “inactive”; and `C[C@H](CO)N1C[C@H](C)[C@@H](CN(C)C(=O)NC2CCCCC2)OCCCC[C@H](C)Oc2ccc(NC(=O)Cc3ccccc3)cc2C1=O`, with “inactive”.
Then `COc1ccc(S(=O)(=O)Nc2ccc3c(c2)CC(=O)N([C@H](C)CO)C[C@@H](C)[C@H](CN(C)S(=O)(=O)c2ccccc2)O3)cc1`, with “inactive”; and `COc1ccc(S(=O)(=O)N(C)C[C@@H]2Oc3ccc(NC(=O)C4CC4)cc3C(=O)N([C@@H](C)CO)C[C@@H]2C)cc1`, with “inactive”.
Then `CO[C@@H](CN(C)S(=O)(=O)c1ccc(Cl)cc1)[C@H](C)CN([C@@H](C)CO)S(=O)(=O)c1cccc(Cl)c1`, with “inactive”.
In the case of `C[C@@H]1CCCCO[C@H](CN(C)C(=O)Nc2ccc(F)cc2)[C@H](C)CN([C@H](C)CO)C(=O)c2cc(NC(=O)Nc3ccc(F)cc3)ccc2O1`, the cytotoxicity call was “inactive”.
In the case of `COc1ccc(NC(=O)Nc2ccc3c(c2)C(=O)N([C@H](C)CO)C[C@@H](C)[C@@H](CN(C)S(C)(=O)=O)O3)cc1`, the cytotoxicity call was “inactive”.
For `CN1CCN(C(=O)C[C@H]2CC[C@H](NC(=O)Cc3ccccn3)[C@@H](CO)O2)CC1`, the cytotoxicity call was “inactive”.
Next, `C[C@@H]1CCCCO[C@@H](CN(C)C(=O)Nc2ccc(F)cc2)[C@@H](C)CN([C@H](C)CO)C(=O)c2cc(NC(=O)Nc3ccc(C(F)(F)F)cc3)ccc2O1`: “inactive”; `C[C@H]1CN([C@@H](C)CO)C(=O)c2cc(NS(=O)(=O)c3ccccc3)ccc2O[C@@H]1CN(C)S(C)(=O)=O`: “active”.
Next, `COc1ccc(COC[C@]23N=C4SCCCN4[C@H](c4ccccc4O2)[C@H]3CO[Si](C)(C)C(C)(C)C)cc1`: “active”; `CC(C)(C)c1ccc(C(=O)CCCN2CCC(OC(c3ccccc3)c3ccccc3)CC2)cc1`: “active”; `Cc1noc(C)c1S(=O)(=O)Nc1ccc2c(c1)C(=O)N([C@H](C)CO)C[C@H](C)[C@@H](CN(C)Cc1ccc(Cl)c(Cl)c1)OCCCC[C@H](C)O2`: “inactive”.
As for `C[C@@H]1CN([C@H](C)CO)C(=O)c2cc(NC(=O)CCC(F)(F)F)ccc2O[C@H]1CN(C)Cc1ccc(Oc2ccccc2)cc1`, the cytotoxicity call is “inactive”.
Then `COC(=O)C[C@@H]1CC[C@H]2[C@@H](COC[C@@H](O)CN2S(=O)(=O)c2ccccc2C)O1`, with “inactive”; and `O=C(O)c1cc(=O)cc(C(=O)O)o1`, with “inactive”; and `CC(C)C[C@@H](NC(=O)CCN)C(=O)O`, with “active”.
Next, `COc1ccc(CN(C)C[C@H]2Oc3c(NC(=O)Nc4ccc(C(F)(F)F)cc4)cccc3C(=O)N([C@H](C)CO)C[C@H]2C)cc1`: “inactive”; `C[C@H](CO)N1C[C@H](C)[C@@H](CN(C)C(=O)Nc2ccc3c(c2)OCO3)Oc2ncc(-c3cccnc3)cc2C1=O`: “inactive”; `C[C@H]1CN([C@@H](C)CO)C(=O)c2cc(C#CC(C)(C)O)cnc2O[C@@H]1CN(C)C(=O)CN(C)C`: “inactive”.
Next, `C[C@H]1CN([C@@H](C)CO)C(=O)c2cc(NC(=O)C3CC3)ccc2O[C@H]1CN(C)S(=O)(=O)c1cn(C)cn1`: “inactive”; `COc1ccc(S(=O)(=O)Nc2ccc3c(c2)C(=O)N([C@H](C)CO)C[C@@H](C)[C@@H](CN(C)CC2CC2)O3)cc1`: “inactive”; `Cc1noc(C)c1NC(=O)Nc1ccc2c(c1)CC(=O)N([C@H](C)CO)C[C@H](C)[C@@H](CN(C)C(=O)Nc1cccc3ccccc13)O2`: “inactive”.
Consider `Cc1ccc(-c2ccc3c(c2)O[C@@H](CN(C)C(=O)CN(C)C)[C@@H](C)CN([C@H](C)CO)S3(=O)=O)cc1`, for which the cytotoxicity call is “inactive”.
Next, `COc1ccc(cc1)S(=O)(=O)N1C[C@]2(C1)CN([C@H](CO)c1c2c2ccc(cc2n1C)OC)C(=O)CN(C)C`: “active”.
With `C=CCC[C@H](Cc1ccc(F)cc1)C(=O)O[C@H](CNC(=O)[C@@H](CC=C)CC(=O)N[C@@H](CO)Cc1ccccc1)c1ccccc1`, the cytotoxicity call was “inactive”.
Next, `C[C@H]1CN([C@@H](C)CO)C(=O)Cc2cc(NS(=O)(=O)c3ccccc3)ccc2O[C@@H]1CN(C)Cc1ccc(-c2ccccc2)cc1`: “inactive”.
On to `Cc1cc(C(=O)Nc2cccc3c2O[C@@H](CN(C)Cc2ccc(Oc4ccccc4)cc2)[C@@H](C)CN([C@@H](C)CO)C3=O)n(C)n1`, for which the cytotoxicity call was “inactive”.
Next, `C[C@@H]1CCCCO[C@@H](CN(C)Cc2ccc(C(F)(F)F)cc2)[C@H](C)CN([C@H](C)CO)C(=O)c2cc(NC(=O)Cc3ccccc3)ccc2O1`: “inactive”; `C[C@@H]1CN([C@@H](C)CO)C(=O)c2cccc(NC(=O)Nc3ccc(C(F)(F)F)cc3)c2O[C@@H]1CN(C)C(=O)Nc1cccc2ccccc12`: “active”; `COc1ccc([C@@H]([C@H](Cc2ccccc2)OC(C)=O)N2C[C@H]3[C@H]([C@@H](OC(C)=O)c4ccccc4)ON(C)[C@H]3[C@@H]2Cc2ccccc2)cc1`: “active”.
Then `C[C@@H]1CCCCO[C@@H](CN(C)C(=O)Nc2cccc3ccccc23)[C@H](C)CN([C@H](C)CO)C(=O)c2cc(NC(=O)CCC(F)(F)F)ccc2O1`, with “inactive”; and `C[C@H]1CN([C@@H](C)CO)C(=O)c2cc(NC(=O)CCCN(C)C)ccc2O[C@@H]1CN(C)S(=O)(=O)c1ccc(Cl)cc1`, with “inactive”.
Then `NCCc1cc2nc(-c3ccncc3)ccn2n1`, with “inactive”.
Consider `Cc1ccc[nH]c1=O`, for which the cytotoxicity call is “inactive”.
Regarding `Cc1noc(C)c1S(=O)(=O)Nc1ccc2c(c1)C(=O)N([C@H](C)CO)C[C@@H](C)[C@H](CN(C)C)OCCCC[C@@H](C)O2`, the cytotoxicity call is “inactive”.

The values are drawn from the antibiotic and cytotoxicity screens of Wong et al. (2023).
